Potency and affinity values are given separately. Results filed as inconclusive are left out. A number with no mark means an inactive call. Active and inactive are the calls of the source.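 The calls were made as follows: active = cytotoxic in every repeat run, with fitted half-maximal concentration at most twice the top tested dose; inconclusive = runs disagree, or flat partial drop, or poor curve fit; inactive = inactive in every run.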
Experiment: embryonic kidney cell viability loss – CellTiter-Glo luminescence, dry powder, set 20, cytotoxicity control, dose response (AID 1117293)
Conditions: HEK293T viability, CellTiter-Glo ATP luminescence, 72 h; series mostly up to 26 µM; activity change, negative = cytotoxicity: at the top concentration

Compound | activity change, negative = cytotoxicity | outcome
CC(=O)N1CCN(C(=O)C2CCCN2C(=O)Nc2ccc(C)cc2)CC1 (stereo unspecified) | 3.43% | 
Cc1ccc(NC(=O)NC2(C(=O)N3CCNCC3)CCCCC2)cc1 | 0.421% | 
COc1ccc(C(=O)O)cc1S(=O)(=O)Nc1cc(C(F)(F)F)ccc1N1CCOCC1 | -19.9% | 
COc1ccc(C(=O)O)cc1S(=O)(=O)N1CCN(c2ccc(C(F)(F)F)cc2N)CC1 | 8.49% | 
Cc1ccc(NC(=O)NC2(C(=O)N3CCN(c4ccccc4)CC3)CCCCC2)cc1 | 3.02% | 
CC(=O)N1CCN(C(=O)C(C)(C)NC(=O)Nc2ccc(C)cc2)CC1 | -10.8% | 
CC(=O)N1CCN(C(=O)C2(NC(=O)Nc3ccccc3C(F)(F)F)CCCCC2)CC1 | -13.6% | 
O=S(=O)(Nc1cc(C(F)(F)F)ccc1N1CCCCC1)c1ccccc1 | -6.45% | 
COc1ccc(C(=O)Nc2cc(C)ccc2N2CCCCC2)cc1S(=O)(=O)O | -1.51% | 
COc1ccc(C(=O)O)cc1S(=O)(=O)Nc1cc(C(F)(F)F)ccc1N1CCCCC1 |  | inactive
CC(=O)N1CCN(C(=O)C2(NC(=O)Nc3ccc(C(F)(F)F)cc3)CCCC2)CC1 | -14.6% | 
CC(=O)N1CCN(C(=O)C2(NC(=O)NC(C)(C)C)CCCCC2)CC1 | -21.7% | 
COc1ccc(C(=O)Nc2cc(F)ccc2N2CCCCC2)cc1S(=O)(=O)O | -5.87% | 
NC(=NCCc1c[nH]c2ccccc12)NS(=O)(=O)c1cc(F)ccc1F | -14.3% | 
O=[N+]([O-])c1cccc(S(=O)(=O)Nc2cc(C(F)(F)F)ccc2N2CCCCC2)c1 | -23.7% | 
CC(=O)N1CCN(C(=O)C2(NC(=O)NCCc3ccccc3)CCCCC2)CC1 | -9.03% | 

Reference: PubChem BioAssay AID1117293 (Broad Institute, 2014)
